This is an account of results in PubChem BioAssay (EPA / NIEHS).

For orientation: AC50 means the midpoint of the concentration-response curve, whichever way the signal moves.

Each structure is given as a SMILES string. Records with an inconclusive call do not appear. Calls of active or inactive are those of the source. The calls were made as follows, unless noted: active = hit-call score of the fitted dose curve at least 0.9, where 1 is the maximum; inactive = score below 0.9.

Read-out in test [1]: Interleukin-1 alpha (IL1a), IL1A (gene 3552)
Nature of the test: BSK_LPS_IL1a: BioMAP Diversity Plus: LPS Assay for Interleukin-1 alpha (IL1a) Biomarker Activity (AID 2283080). The settings on record: primary human HUVEC with PBMC; actives raise or lower the signal. The gist of the method:
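Readout is IL-1a level by ELISA, 24 h post-dose, fitted as gain or loss relative to DMSO. System: LPS-activated human primary co-culture of vascular endothelium and peripheral blood mononuclear cells, with parallel SRB total-protein cytotoxicity.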

Read-out in test [2]: Monocyte Chemoattractant Protein-1 (MCP1), CCL2 (gene 6347)
Nature of the test: BSK_LPS_MCP1: BioMAP Diversity Plus: LPS Assay for Monocyte Chemoattractant Protein-1 (MCP1) Biomarker Activity (AID 2283081).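 As to AC50: secreted MCP-1 protein quantified by ELISA in culture supernatant.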 The following applies: primary human HUVEC with PBMC; actives raise or lower the signal. The gist of the method: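 Secreted MCP-1 read by ELISA at 24 h post-dosing in an LPS-activated co-culture of endothelial cells with peripheral blood mononuclear cells. Fits run in both directions, DMSO as baseline; parallel SRB staining tracks overt cytotoxicity.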

Test [3] is described as follows: BSK_LPS_PGE2: BioMAP Diversity Plus: LPS Assay for Prostaglandin E2 (PGE2) Biomarker Activity (AID 2283082).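 As to AC50: secreted prostaglandin E2 measured by ELISA in LPS-stimulated co-culture.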 The settings on record: primary human HUVEC with PBMC; actives raise or lower the signal. The gist of the method:
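HUVEC plus PBMC co-culture stimulated with LPS; secreted PGE2 quantified by ELISA 24 h after chemical dosing. Activity fitted bidirectionally against DMSO as negative control and baseline; parallel SRB total-protein staining served as cytotoxicity check.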

Read-out in test [4]: Macrophage colony-stimulating factor (MCSF), CSF1 (gene 1435)
Nature of the test: BSK_LPS_MCSF: BioMAP Diversity Plus: LPS Assay for Macrophage colony-stimulating factor (MCSF) Biomarker Activity (AID 2283083). The following applies: primary human HUVEC with PBMC; actives raise or lower the signal. The method in brief: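 Bidirectional fitting against DMSO was applied to M-CSF levels read by ELISA at 24 h post-dose. The system pairs human umbilical vein endothelium with peripheral blood mononuclear cells; parallel SRB staining tracked cytotoxicity.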

Read-out in test [5]: Tissue Factor, F3 (gene 2152)
Nature of the test: BSK_LPS_TissueFactor: BioMAP Diversity Plus: LPS Assay for Tissue Factor Biomarker Activity (AID 2283084). The following applies: primary human HUVEC with PBMC; actives raise or lower the signal. The method in brief:
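Compound was added to an endothelial cell/PBMC co-culture, and after 24 h tissue factor (CD142) was read by ELISA. Gain or loss of signal was fitted against a DMSO baseline, and parallel SRB staining (560 nm) tracked overt cytotoxicity.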

Read-out in test [6]: Tumor necrosis factor (Homo sapiens) (UniProt P01375)
Nature of the test: BSK_LPS_TNFa: BioMAP Diversity Plus: LPS Assay for Tumour Necrosis Factor alpha (TNFa) Biomarker Activity (AID 2283085). The settings on record: primary human HUVEC with PBMC; actives raise or lower the signal. The method in brief:
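Human umbilical vein endothelial cells co-cultured with PBMC were exposed to test chemical and TNFa measured by ELISA 24 h after dosing. Bidirectional curve fitting was done relative to DMSO as negative control and baseline.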

Read-out in test [7]: Vascular cell adhesion molecule 1 (VCAM1), VCAM1 (gene 7412)
Nature of the test: BSK_LPS_VCAM1: BioMAP Diversity Plus: LPS Assay for Vascular cell adhesion molecule 1 (VCAM1) Biomarker Activity (AID 2283086). The following applies: primary human HUVEC with PBMC; actives raise or lower the signal. The gist of the method: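 Human umbilical vein endothelial cells co-cultured with peripheral blood mononuclear cells under LPS stimulation were exposed to test chemical for 24 h. VCAM-1 levels were then measured by ELISA, with bidirectional curve fitting relative to DMSO as negative control and baseline.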

Read-out in the next test: CD38, CD38 (gene 952)
The test is described as follows: BSK_SAg_CD38: BioMAP Diversity Plus: SAg Assay for CD38 Biomarker Activity (AID 2283087). The following applies: primary human HUVEC with PBMC; actives raise or lower the signal. The gist of the method:
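Fluorescence ELISA of cell-surface CD38 served as the read-out, with either increase or decrease fitted against DMSO controls. Cells were a human umbilical vein endothelium plus PBMC co-culture under SEB/TSST-1 stimulation, measured 24 h after dosing.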

Read-out in another test: CD40, CD40 (gene 958)
Nature of the test: BSK_SAg_CD40: BioMAP Diversity Plus: SAg Assay for CD40 Biomarker Activity (AID 2283088). The settings on record: primary human HUVEC with PBMC; actives raise or lower the signal. The method in brief: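 CD40 is measured by fluorescence ELISA in an endothelial/PBMC primary human co-culture at 24 h post-dose. Fitting is bidirectional, DMSO baseline. Parallel SRB staining (560 nm) flags cytotoxicity.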

Read-out in another test: CD69, CD69 (gene 969)
Nature of the test: BSK_SAg_CD69: BioMAP Diversity Plus: SAg Assay for CD69 Biomarker Activity (AID 2283089).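 As to AC50: cell surface CD69 protein quantified by ELISA with fluorescence detection.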 The following applies: primary human HUVEC with PBMC; actives raise or lower the signal. The gist of the method:
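ELISA, fluorescence read-out: CD69 on human umbilical vein endothelial cell + PBMC co-culture, 24 h post-dosing. Gain or loss of signal fitted bidirectionally against DMSO baseline.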

Read-out in test [8]: Monocyte Chemoattractant Protein-1 (MCP1), CCL2 (gene 6347)
The test is described as follows: BSK_SAg_MCP1: BioMAP Diversity Plus: SAg Assay for Monocyte Chemoattractant Protein-1 (MCP1) Biomarker Activity (AID 2283090). The settings on record: primary human HUVEC with PBMC; actives raise or lower the signal. The method in brief:
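MCP-1 levels in the endothelial–PBMC SAg co-culture were quantified by ELISA at 24 h post-dosing; both increases and decreases versus DMSO scored. Cytotoxicity monitored by SRB total protein in parallel cultures.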

Read-out in test [9]: E-selectin (Homo sapiens) (UniProt P16581)
The test is described as follows: BSK_SAg_Eselectin: BioMAP Diversity Plus: SAg Assay for Eselectin Biomarker Activity (AID 2283091). The settings on record: primary human HUVEC with PBMC; actives raise or lower the signal. The gist of the method: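 Cell-surface E-selectin is read by ELISA at 24 h in the SAg co-culture of HUVEC and PBMC. Curves are fitted in both directions relative to DMSO. Parallel SRB total-protein staining tracks overt toxicity.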

Read-out in test [10]: Monokine induced gamma interferon (MIG), CXCL9 (gene 4283)
Nature of the test: BSK_SAg_MIG: BioMAP Diversity Plus: SAg Assay for Monokine induced gamma interferon (MIG) Biomarker Activity (AID 2283092). The settings on record: primary human HUVEC with PBMC; actives raise or lower the signal. The gist of the method:
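ELISA readout of MIG/CXCL9; primary human umbilical vein endothelial cells co-cultured with peripheral blood mononuclear cells; 24 h post-dose; gain/loss fit vs DMSO baseline.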

Test [11] can be described thus: BSK_SAg_PBMCCytotoxicity: PBMC Cytotoxicity Assessment in the BioMAP Diversity Plus: SAg Assay (AID 2283093).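 Also: PBMC viability measured as Alamar Blue reduction fluorescence at 546/580 nm; fitted both ways against DMSO so a hit may be loss or gain of signal.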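 As to AC50: PBMC superantigen activated with SEB plus TSST-1 one hour after compound addition.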 The following applies: primary human HUVEC with PBMC. The method in brief:
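HUVEC/PBMC co-culture; PBMC exposed to chemical 1 h before SEB and TSST-1 activation (20 ng/mL each), incubated 90 h, then Alamar Blue 6 h, fluorescence 546/580 nm. Bidirectional fit versus DMSO baseline.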

Read-out in test [12]: Interleukin-8 (IL8), CXCL8 (gene 3576)
Nature of the test: BSK_SAg_IL8: BioMAP Diversity Plus: SAg Assay for Interleukin-8 (IL8) Biomarker Activity (AID 2283094). The settings on record: primary human HUVEC with PBMC; actives raise or lower the signal. The method in brief:
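Human umbilical vein endothelial cells co-cultured with peripheral blood mononuclear cells; IL-8 measured by ELISA 24 h after chemical dosing. Bidirectional concentration-response fitting used DMSO as negative control and activity baseline.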

The nature of test [13]: BSK_SAg_Proliferation: Cell Proliferation Assessment in the BioMAP Diversity Plus: SAg Assay (AID 2283095).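 Also: relative cell number as total protein by SRB absorbance in sub-confluent culture.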 The settings on record: primary human HUVEC with PBMC. The method in brief: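 Human umbilical vein endothelial cells co-cultured with peripheral blood mononuclear cells; total protein measured by sulforhodamine B staining (0.1% SRB after 10% TCA fixation), absorbance at 560 nm, at 96 h. Bidirectional fit against DMSO baseline.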

The nature of test [14]: BSK_SAg_SRB: Viability Assessment in the BioMAP Diversity Plus: SAg Assay (AID 2283096).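 Also: cells read one day after compound addition; hits may be either gain or loss of signal compared with DMSO.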 The settings on record: primary human HUVEC with PBMC. The gist of the method: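 Human umbilical vein endothelial cells co-cultured with PBMC, read 24 h after compound dosing. Total protein measured by sulforhodamine B staining (0.1% SRB after 10% TCA fixation, absorbance 560 nm); bidirectional fit versus DMSO baseline.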

For test [15], the target named is human CYP19A1, CYP19A1 (gene 1588) (UniProt P11511). The test is described as follows: NVS_ADME_hCYP19A1: NovaScreen (NVS) CYP450-related Enzyme Activity (ADME) Assay for human CYP19A1 (AID 2283098; active = hit-call score of the fitted dose curve at least 0.9, where 1 is the maximum). The method in brief: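 Recombinant enzyme in a cell-free format, read 0.5 h after dosing by fluorescence from a fluorogenic substrate. Loss of signal was fitted against acetonitrile as baseline. Primary screen in duplicate at 10 uM, actives then tested in concentration series.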
Sequence of human CYP19A1, CYP19A1 (gene 1588) (P11511 whole entry, looked up): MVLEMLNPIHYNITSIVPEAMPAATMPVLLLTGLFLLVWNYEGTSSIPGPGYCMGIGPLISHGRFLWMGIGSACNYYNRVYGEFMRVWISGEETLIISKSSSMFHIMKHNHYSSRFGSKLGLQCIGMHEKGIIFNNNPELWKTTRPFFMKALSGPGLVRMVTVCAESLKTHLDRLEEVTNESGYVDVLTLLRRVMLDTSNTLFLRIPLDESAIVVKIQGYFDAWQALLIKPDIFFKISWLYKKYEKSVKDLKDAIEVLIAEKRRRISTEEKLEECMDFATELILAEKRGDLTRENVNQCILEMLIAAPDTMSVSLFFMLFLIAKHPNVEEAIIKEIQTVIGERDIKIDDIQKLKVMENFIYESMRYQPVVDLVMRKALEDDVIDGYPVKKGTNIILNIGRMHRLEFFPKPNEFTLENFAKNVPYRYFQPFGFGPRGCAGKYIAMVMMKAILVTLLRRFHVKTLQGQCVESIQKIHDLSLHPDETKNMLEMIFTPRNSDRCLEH

Sequence of E-selectin (Homo sapiens) (P16581 whole entry, looked up): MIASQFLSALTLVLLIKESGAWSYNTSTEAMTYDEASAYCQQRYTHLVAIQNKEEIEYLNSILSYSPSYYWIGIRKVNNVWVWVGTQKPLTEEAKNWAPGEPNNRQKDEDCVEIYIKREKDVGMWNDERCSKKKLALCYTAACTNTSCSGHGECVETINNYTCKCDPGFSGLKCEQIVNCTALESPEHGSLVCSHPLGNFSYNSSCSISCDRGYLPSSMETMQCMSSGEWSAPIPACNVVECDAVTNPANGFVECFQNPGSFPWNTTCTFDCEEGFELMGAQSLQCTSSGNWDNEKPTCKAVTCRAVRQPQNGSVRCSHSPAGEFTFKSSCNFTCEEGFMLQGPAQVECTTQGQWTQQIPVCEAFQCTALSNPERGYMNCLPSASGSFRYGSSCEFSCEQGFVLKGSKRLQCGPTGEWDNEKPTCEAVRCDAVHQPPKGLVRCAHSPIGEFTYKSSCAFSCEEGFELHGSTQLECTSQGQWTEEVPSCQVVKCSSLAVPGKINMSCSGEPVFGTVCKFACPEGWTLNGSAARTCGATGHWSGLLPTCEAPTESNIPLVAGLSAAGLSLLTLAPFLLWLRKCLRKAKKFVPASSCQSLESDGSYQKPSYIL
Sequence of Tumor necrosis factor (Homo sapiens) (P01375 whole entry, looked up): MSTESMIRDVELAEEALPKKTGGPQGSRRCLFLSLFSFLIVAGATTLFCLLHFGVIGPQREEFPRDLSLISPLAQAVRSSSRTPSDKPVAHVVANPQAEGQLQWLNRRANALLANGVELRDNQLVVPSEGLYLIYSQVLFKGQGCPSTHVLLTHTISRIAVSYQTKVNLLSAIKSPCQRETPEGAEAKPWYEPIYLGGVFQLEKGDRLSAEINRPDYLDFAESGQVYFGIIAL

Turning to `O=C(Nc1ccccc1-c1ccc(Cl)cc1)c1cccnc1Cl`, the outcome in test [1], in test [2], in test [3], in test [4], in test [5] and in [6] was inactive. Also, the outcome is “inactive” in test [7]; “inactive” with CD38, CD38 (gene 952); “inactive” with CD40, CD40 (gene 958); “inactive” with CD69, CD69 (gene 969); “inactive” in [8]; “inactive” in [9]. For the same compound, the result in test [10], in test [11], in [12], in [13] and in [14] was inactive.

As to `OC(c1ccc(Cl)cc1)(c1ccc(Cl)cc1)C(Cl)(Cl)Cl`, the AC50 in [1] was 27.4 µM (active); in test [2], 30.6 µM (active); in test [3], 17.5 µM (active); in test [4], 29.5 µM (active); in [5], 20 µM (active); in test [6], 30.8 µM (active). Besides, the AC50 in test [7] was 29.3 µM (active); in the test with CD38, CD38 (gene 952) it was 29.7 µM (active); in the test with CD40, CD40 (gene 958), 29.9 µM (active); in the test with CD69, CD69 (gene 969) it was 30 µM (active); in test [8], 30.7 µM (active); in [9], 27.2 µM (active). In addition, the AC50 in test [10] is 34.4 µM (active); in [11], 20 µM (active); in test [12] it was 27.9 µM (active); in [13], 15 µM (active); in [14], 31.8 µM (active). Also, the compound was called inactive in [15].

`COCc1cnc(C2=NC(C)(C(C)C)C(=O)N2)c(C(=O)O)c1` (centres undefined): the result in [1], in [2], in [3], in [4], in test [5] and in test [6] was inactive. Also, the outcome in test [7] is “inactive”; with CD38, CD38 (gene 952), “inactive”; in the test with CD40, CD40 (gene 958), “inactive”; in the test with CD69, CD69 (gene 969) it was “inactive”; in test [8], “inactive”; in test [9], “inactive”. For the same compound, the outcome in [10], in test [11], in test [12], in test [13] and in test [14] was inactive.

In the case of `CC(C)N1C(=O)c2ccccc2NS1(=O)=O`, the outcome in test [1], in test [2], in test [3], in test [4], in [5] and in test [6] was inactive. In addition, the outcome in test [7] is “inactive”; with CD38, CD38 (gene 952), “inactive”; with CD40, CD40 (gene 958), “inactive”; with CD69, CD69 (gene 969), “inactive”; in [8] it was “inactive”; in [9] it was “inactive”. Also, the result in test [10], in test [11], in test [12], in [13] and in test [14] was inactive.

In the case of `CCN(CC)C(=O)C(C)Oc1cccc2ccccc12` (centres undefined), the outcome in [1], in test [2], in [3], in [5], in test [6] and in test [7] was inactive. In addition, the outcome in the test with CD38, CD38 (gene 952) is “inactive”; in the test with CD40, CD40 (gene 958) it was “inactive”; in the test with CD69, CD69 (gene 969), “inactive”; in test [8], “inactive”; in [10], “inactive”; in [11] it was “inactive”. Besides, the result in test [12], in test [13], in [14] and in [15] was inactive. Further, the figures for the AC50 in test [4] and in [9] were 0.274 µM (active) and 1.06 µM (active), respectively.

`CCOP(=S)(OCC)Oc1nc(Cl)n(C(C)C)n1`: the result in test [1], in test [2], in test [4], in test [5], in test [6] and in test [7] was inactive. Moreover, the outcome is “inactive” in the test with CD38, CD38 (gene 952); “inactive” with CD40, CD40 (gene 958); “inactive” with CD69, CD69 (gene 969); “inactive” in test [8]; “inactive” in test [9]; “inactive” in test [10]. The outcome in test [11], in [12], in [13] and in test [14] was inactive. Besides, in [3], the AC50 is 14.1 µM (active).
